# USP17 block: inhibitors of human USP17 deubiquitinase. hit rate 6.5% among 47,000. inhibition, % at 50 µM. purified USP17, Ub-rhodamine cleavage fluorescence, 3 h. A8MUK1
# Target sequence (A8MUK1 whole entry, looked up): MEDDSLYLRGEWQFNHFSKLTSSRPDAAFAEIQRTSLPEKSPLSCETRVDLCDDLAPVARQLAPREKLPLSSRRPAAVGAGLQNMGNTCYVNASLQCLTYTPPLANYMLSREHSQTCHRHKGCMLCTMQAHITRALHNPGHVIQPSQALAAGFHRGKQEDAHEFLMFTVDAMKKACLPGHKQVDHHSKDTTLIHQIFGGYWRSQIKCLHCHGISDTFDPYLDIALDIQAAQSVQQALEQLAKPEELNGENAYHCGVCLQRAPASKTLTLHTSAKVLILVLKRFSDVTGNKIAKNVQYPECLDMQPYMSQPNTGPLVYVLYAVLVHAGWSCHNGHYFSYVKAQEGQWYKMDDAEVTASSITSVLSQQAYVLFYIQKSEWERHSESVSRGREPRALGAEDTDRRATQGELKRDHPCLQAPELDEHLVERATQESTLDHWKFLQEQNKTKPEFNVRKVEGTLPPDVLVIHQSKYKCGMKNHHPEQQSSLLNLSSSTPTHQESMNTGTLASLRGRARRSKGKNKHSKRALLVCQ
# USP30 block: human USP30 deubiquitinase inhibition; Q70CQ3; purified USP30, Ub-rhodamine cleavage fluorescence; inhibition, % at 25 µM; hit rate 5.3% among 47,000; AID 1645860
# USP8 block: inhibitors of human USP8 deubiquitinase. P40818. purified USP8, Ub-rhodamine cleavage fluorescence, 30 min. inhibition, % at 20 µM. hit rate 4.2% among 47,000
# USP10 block: human USP10 deubiquitinase inhibition; purified USP10, Ub-rhodamine fluorescence, 60 min; inhibition, % at 20 µM; hit rate 1.1% among 47,000
# USP28 block: human USP28 deubiquitinase inhibition; Q96RU2; purified USP28, Ub-rhodamine cleavage fluorescence, 30 min; inhibition, % at 25 µM; hit rate 3% among 47,000
# Numbers without * were called inactive; i = inactive; · = not tested or not shown. A selection: hits, their analogues and other compounds. The true share with any hit is near 14%. Cut-off read from the data, not from the text of the source: active = inhibition above about 30%; inactive = the rest.
SMILES,USP17 block,USP30 block,USP8 block,USP10 block,USP28 block
COc1ccc([N+](=O)[O-])cc1NC(=O)C(C)OC(=O)CSc1ccc2ccccc2c1 (centres undefined),0,14,-84,3,13
CCc1nc2sc(C)nn2c1S(=O)(=O)N1CCN(c2ccccc2)CC1,18,-8,3,-3,2
Cc1ccc(CN2Cc3cc4ccccc4nc3OC2=O)o1,42*,13,12,0,7
COc1ccccc1CNc1ncnc2c1[nH]c1ccccc12,-5,-33,-12,-6,-5
Cc1noc(-c2cc(=O)n(CC(=O)Nc3ccccc3Cl)c3ccccc23)n1,6,1,9,34*,-5
COc1ccc(NS(=O)(=O)c2cccc(NC(=O)CCOc3ccccc3OC)c2)cc1,-3,·,7,6,·
CC(C)(C)c1cc(NC(=O)CCc2ccccc2)no1,4,24,11,11,1
COc1ccc(NC(=O)Cn2cc(C(=O)c3ccc(F)cc3)c(=O)c3cc(C)ccc32)cc1,75*,32*,23,41*,14
COc1ccccc1-c1nnc2sc(COc3ccc(F)cc3)nn12,0,·,-3,1,·
Cc1ccc2nc(NC(=O)CSc3nnc(-c4ccncc4)n3C3CC3)sc2c1,57*,-25,-1,-2,-4
Cc1noc(-c2cc(=O)n(CC(=O)NC3CCCC3)c3ccccc23)n1,11,-37,35*,4,7
COc1cc(NC(=O)Cn2nc(-c3ccc(F)cc3)ccc2=O)ccc1-n1cnnn1,79*,43*,39*,51*,15
Cc1ccc2nc(CCc3ccc(NS(=O)(=O)c4cc(F)ccc4F)cc3)[nH]c2c1,-8,-5,-4,5,25
Cc1cccc(CNC(=O)c2cc3occc3c(Nc3ccc(F)cc3)n2)c1,7,6,7,21,6
Cc1cc(NC(=O)c2ccccc2Cl)n(-c2nc3ccccc3s2)n1,4,-33,-12,-1,-4
COc1ccc(C(=O)[C@@H]2[C@H](C(=O)OC(c3ccccc3)c3ccccc3)N3c4ccccc4C=CC3[C@@]23C(=O)Nc2ccccc23)cc1 (some centres undefined),0,-213,45*,-7,-30
Cc1ccccc1C(=O)Nc1c(-c2ccc3c(c2)OCO3)c(=O)c2ccccc2n1C,-2,-5,4,1,-4
COc1cccc(CC(NC(C)=O)C(=O)NC2CCN(c3nc(OC)nc(OC)n3)CC2)c1 (centres undefined),-11,-32,-13,-6,-17
COc1ccccc1OCC(=O)Nc1ccc2[nH]c(=O)[nH]c2c1,-27,-96,-6,-1,-25
O=C(c1cnc2n1CCN(C1CCOCC1)C2)N1CCCC1,-2,-13,-42,-3,-4
Cc1ccc(NC(=O)C2C3C=CC4(O3)C2C(=O)N(C2CCCCCC2)C4C(=O)NC2CCCCC2)cc1Cl (centres undefined),49*,2,11,14,-3
CC(C)(C)NC(=O)c1nn(C2CCS(=O)(=O)C2)c2c1CCCC2 (centres undefined),5,4,14,-1,1
O=C(Nc1nc2c(s1)CCCC2)c1cccc(Br)c1,0,-2,4,4,19
O=C(Cc1ccccc1[N+](=O)[O-])Nc1cnn(Cc2ccc(F)cc2)c1,-28,32*,-143,-1,-9
COc1cc(-c2cc(C(=O)Nc3cc(C)[nH]n3)c3ccccc3n2)cc(OC)c1OC,39*,51*,-132,-1,2
CC(C)C(=O)N1CCc2cc(-c3csc(NC(=O)CN4CCc5ccccc5C4)n3)ccc21,23,-106,50*,-5,-27
CCOc1ccccc1NC(=O)CCC(=O)Nc1ccc2nc(N3CCN(C)CC3)cc(C)c2c1,-20,0,-2,-1,-8
Cc1cc(C)cc(-c2nc(SCC(=O)N3CCCC3)c3c(=O)n(C)c(=O)n(C)c3n2)c1,·,36*,14,3,14
O=C(CNc1ccc(F)c(Cl)c1)Nc1ccc2c(c1)OCCO2,17,12,28,9,64*
CC(C)(C)c1ccc(C(=O)NCc2nnc3ccccn23)cc1,-11,i,6,-2,-1

# Screens from PubChem.
